# Measurements from PubChem BioAssay (NCATS).
# A number with no mark means an inactive call. Inconclusive results are not listed. Entries that show only a call come without a potency. Calls of active or inactive are those of the source. The call rests on the fitted dose curve; in most records, active means well fitted curve in the direction sought with a large enough effect; inconclusive means small, poorly fitted or top-dose-only effect, or another doubt; inactive means no such curve, though single readings can be large; an effect the other way counts as inactive or inconclusive.
# Key:
# [1] = test system: Zika virus NS2B-NS3 protease; test: Primary screen GU AMC qHTS for Zika virus inhibitors (AID 1347154); further: nearly all actives have a fitted effect of over 70% in size
# Method in brief: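 Fluorogenic AMC-substrate cleavage by noncovalent NS2B-NS3 protease complex (25 nM, pH 8.0 Tris buffer with Tween 20) followed for 15 minutes at room temperature (~20% conversion). Percent inhibition from ex340/em450 signal change, fitted by 4-parameter Hill equation.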
# [2] = Confirmatory screen GU Rhodamine qHTS for Zika virus inhibitors qHTS (AID 1347157); further: potency means the concentration at half of the fitted maximal effect; nearly all actives have a fitted effect of over 70% in size
# Method in brief: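 A qHTS format was used, with compound concentrations ranging up to 114 microM. Each compound was preincubated with 25 nM NS2B-NS3 protease, and the substrate was then added at 1.5 microM. Curves were fitted with a 4-parameter Hill model.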
# [3] = test system: Zika virus NS2B-NS3 protease (unlinked complex); test: Primary screen GU Rhodamine qHTS for Zika virus inhibitors: Unlinked NS2B-NS3 protease assay (AID 1347159); further: nearly all actives have a fitted effect of over 60% in size; further: potency means the concentration at half of the fitted maximal effect
# Method in brief: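 Compounds, tested up to 114 microM, were incubated for 15 minutes with 25 nM unlinked NS2B-NS3 protease at pH 8.0. Cleavage of 1.5 microM Rhodamine110 substrate was then followed by fluorescence for 15 minutes.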
# [4] = test system: Zika virus NS2B-NS3 protease (linked construct); test: Primary screen NINDS Rhodamine qHTS for Zika virus inhibitors (AID 1347160); further: nearly all actives have a fitted effect of over 55% in size
# Method in brief: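 Percent inhibition, normalized to uninhibited and enzyme-free controls, is fitted to a 4-parameter Hill equation. Fluorescence change comes from a 15-min cleavage of 1.5 microM bis-peptide Rhodamine110 substrate by 25 nM linked NS2B-NS3 at room temperature.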
# [5] = Confirmatory screen NINDS Rhodamine qHTS for Zika virus inhibitors (AID 1347161); further: nearly all actives have a fitted effect of over 60% in size; further: potency means the concentration at half of the fitted maximal effect;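 on activity change, negative = inhibition: purified Zika NS2B-NS3 protease with linked NS2B cofactor domain and Rhodamine110 peptide substrate; series mostly up to about 110 µM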
# Method in brief: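 Rhodamine110-peptide cleavage (1.5 µM substrate) by 25 nM linked NS2B-NS3 enzyme at pH 8.0 (Tris, Tween 20), after 15 min RT preincubation with compounds; 15-min fluorescence change normalized to controls and Hill-fitted.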
# [6] = Tertiary RLuc qRT-PCR qHTS assay for Zika virus inhibitors (AID 1347169); further: top concentration of the series differs between compounds; nearly all actives have a fitted effect of over 55% in size
# Method in brief: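 Orthogonal cell-based infection assay using recombinant ZIKV-RLuc (Cambodian) in Vero cells; compound added prior to virus at MOI 1-2. Incubation lasts 48-72 hrs at 37 degrees C before live-cell Renilla substrate is added and luminescence measured.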
# [7] = qHTS to identify inhibitors of the type 1 interferon - major histocompatibility complex class I in skeletal muscle: primary screen against the NCATS Mechanism Interrogation Plate v5.0 (MIPE) Libary (AID 1347411); further: nearly all actives have a fitted effect of over 65% in size
# Method in brief: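 Immortalized human myoblasts (C25cl48) with HiBit knocked into endogenous HLA-B*08:01 were stimulated with 4 ng/ml IFN-beta and given compounds in 11-point 1:3 titration from 46 uM. After 24 h at 37 C, lytic HiBiT luminescence was read.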
# [8] = target: Lysine-specific demethylase 5B (Homo sapiens) (UniProt Q9UGL1); test: Optimization screen for KDM5B Histone Demethylases FDH coupled qHTS against the LOPAC library (AID 1347166)
# Chain of Lysine-specific demethylase 5B (Homo sapiens) (Q9UGL1 whole entry, looked up): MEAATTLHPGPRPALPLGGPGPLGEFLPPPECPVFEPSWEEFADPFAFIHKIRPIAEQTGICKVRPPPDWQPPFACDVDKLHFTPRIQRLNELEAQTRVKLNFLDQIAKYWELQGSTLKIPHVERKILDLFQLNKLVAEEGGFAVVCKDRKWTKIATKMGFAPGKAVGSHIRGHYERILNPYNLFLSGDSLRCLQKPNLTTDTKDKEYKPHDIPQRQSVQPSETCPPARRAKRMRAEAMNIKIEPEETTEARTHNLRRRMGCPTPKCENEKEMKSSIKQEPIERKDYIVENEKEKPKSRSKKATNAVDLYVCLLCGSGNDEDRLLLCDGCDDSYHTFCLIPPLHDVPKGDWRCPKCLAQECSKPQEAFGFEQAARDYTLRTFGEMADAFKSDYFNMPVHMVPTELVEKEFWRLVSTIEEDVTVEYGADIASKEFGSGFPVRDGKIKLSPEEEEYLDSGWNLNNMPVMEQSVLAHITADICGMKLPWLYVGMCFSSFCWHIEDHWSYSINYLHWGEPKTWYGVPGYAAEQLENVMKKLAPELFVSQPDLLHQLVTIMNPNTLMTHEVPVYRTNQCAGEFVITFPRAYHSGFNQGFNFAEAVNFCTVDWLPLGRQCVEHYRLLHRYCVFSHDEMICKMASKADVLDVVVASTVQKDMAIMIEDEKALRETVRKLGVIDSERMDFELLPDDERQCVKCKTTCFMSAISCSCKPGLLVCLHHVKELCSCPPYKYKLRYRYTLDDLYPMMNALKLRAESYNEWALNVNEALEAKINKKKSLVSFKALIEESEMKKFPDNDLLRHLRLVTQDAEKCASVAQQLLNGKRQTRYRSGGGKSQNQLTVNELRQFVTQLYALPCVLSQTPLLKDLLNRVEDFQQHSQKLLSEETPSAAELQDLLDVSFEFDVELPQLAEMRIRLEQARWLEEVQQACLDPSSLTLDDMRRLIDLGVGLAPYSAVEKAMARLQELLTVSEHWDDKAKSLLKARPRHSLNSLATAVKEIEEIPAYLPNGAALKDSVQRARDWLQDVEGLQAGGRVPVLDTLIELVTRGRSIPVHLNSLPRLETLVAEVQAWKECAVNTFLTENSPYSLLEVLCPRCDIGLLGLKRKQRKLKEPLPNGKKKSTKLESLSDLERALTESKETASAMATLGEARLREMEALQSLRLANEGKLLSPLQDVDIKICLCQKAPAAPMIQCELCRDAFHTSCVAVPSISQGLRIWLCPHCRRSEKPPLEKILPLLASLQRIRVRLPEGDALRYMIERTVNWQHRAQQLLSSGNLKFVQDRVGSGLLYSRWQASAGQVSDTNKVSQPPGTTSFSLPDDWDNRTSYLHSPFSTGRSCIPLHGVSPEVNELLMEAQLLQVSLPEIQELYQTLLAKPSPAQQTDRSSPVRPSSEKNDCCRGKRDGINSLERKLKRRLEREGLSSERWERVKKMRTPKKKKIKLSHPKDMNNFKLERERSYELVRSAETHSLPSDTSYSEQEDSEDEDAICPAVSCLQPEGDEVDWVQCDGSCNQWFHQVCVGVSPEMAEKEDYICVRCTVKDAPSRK
# Method in brief: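 KDM5BDeltaAP (200nM final) preincubated 10 min with compound, then 12.5uM H3K4Me3, 25uM a-ketoglutarate, ascorbate, Fe(II), NAD+ and FDH added; 50mM HEPES pH 7.5, 0.01% Tween-20. NADH fluorescence (340/450 nm) change over 30 min, room temperature.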
# [9] = Vero cells viability qHTS for Zika virus inhibitors (AID 1347167)
# Method in brief: (§1)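 Compounds were tested in concentration series on cells grown in DMEM containing 4% FBS. After 24 to 48 hours, cellular ATP was measured by luminescence with CellTiter Glo.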
# [10] = HepG2 cells viability qHTS for Zika virus inhibitors (AID 1347168)
# Method in brief: as §1
# [11] = qHTS to identify inhibitors of the type 1 interferon - major histocompatibility complex class I in skeletal muscle: primary screen against the NCATS LOPAC collection (AID 1347405);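 further: lytic HiBiT luminescence reporting HLA-B protein level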
# Method in brief: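 CRISPR-engineered immortalized human myoblasts (C25cl48) with HiBiT fused to endogenous HLA-B*08:01, stimulated with 4 ng/ml IFN-beta. LOPAC compounds tested as a 7-point 1:4.3 titration (top 46 uM final), 24 h at 37 C; lytic HiBiT luminescence read.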
# [12] = qHTS to identify inhibitors of the type 1 interferon - major histocompatibility complex class I in skeletal muscle: primary screen against the NCATS Pharmaceutical Collection (AID 1347407);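 further: luminescence of HiBiT knocked into endogenous HLA-B as interferon-induced MHC class I level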
# Method in brief: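 Cells were seeded with 4 ng/ml IFN-beta, incubated 1 h, then dosed with compounds over eight 1:5 steps up to 46 uM final. After 24 h at 37 C, HiBiT lytic reagent was added and luminescence read after 10 min lysis in the dark.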
# [13] = target: Protein phosphatase 1D (Homo sapiens) (UniProt O15297); test: RapidFire Mass Spectrometry qHTS Assay for Modulators of WT P53-Induced Phosphatase 1 (WIP1) (AID 1347424);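 further: amount of dephosphorylated VEPPL-S-QETFS peptide product formed by WIP1; series mostly up to about 63 µM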
# Chain of Protein phosphatase 1D (Homo sapiens) (O15297 whole entry, looked up): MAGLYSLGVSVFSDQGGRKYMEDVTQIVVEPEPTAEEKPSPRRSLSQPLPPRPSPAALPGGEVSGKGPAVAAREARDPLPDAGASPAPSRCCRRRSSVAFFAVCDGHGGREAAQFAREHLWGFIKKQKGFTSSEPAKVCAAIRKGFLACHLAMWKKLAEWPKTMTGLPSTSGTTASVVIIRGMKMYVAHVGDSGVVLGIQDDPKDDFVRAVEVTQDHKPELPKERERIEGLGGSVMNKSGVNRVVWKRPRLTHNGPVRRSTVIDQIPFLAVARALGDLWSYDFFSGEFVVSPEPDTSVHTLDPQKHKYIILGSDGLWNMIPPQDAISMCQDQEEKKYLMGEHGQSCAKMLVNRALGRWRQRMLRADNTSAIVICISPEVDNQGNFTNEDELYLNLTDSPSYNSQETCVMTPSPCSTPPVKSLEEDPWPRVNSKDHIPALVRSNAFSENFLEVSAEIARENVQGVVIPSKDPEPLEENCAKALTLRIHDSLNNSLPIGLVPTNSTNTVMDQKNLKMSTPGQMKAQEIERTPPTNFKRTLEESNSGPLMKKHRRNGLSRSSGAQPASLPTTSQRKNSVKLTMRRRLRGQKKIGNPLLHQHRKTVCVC
# Method in brief: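 10 nM WIP1 + cpd, 1 h RT; + 2 uM VEPPL-pS-QETFS, 5 min RT; stop 0.5% formic acid; labelled product standard 1 uM; RapidFire MS. Buffer 50 mM Tris pH 7.5, 30 mM MgCl2, 1 mM TCEP.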
# [14] = Validation qHTS assay for inhibitors of Activation Induced Cytidine Deaminase (AID): UDG Counterscreen signal (AID 1347427)
# Method in brief: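 Counterscreen read of UDG activity (2 U/mL, 4/3x) in the FRET deamination format with AID (1 uM, 4/3x), DJC20/DJC23 substrates (250 nM, 4x), 4 h at room temperature. NaOH stop, fluorescence at 560 ex/665 em.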
# [15] = target: Single-stranded DNA cytosine deaminase (Homo sapiens) (UniProt Q9GZX7); test: Validation qHTS assay for inhibitors of Activation Induced Cytidine Deaminase (AID): AID signal (AID 1347429)
# Chain of Single-stranded DNA cytosine deaminase (Homo sapiens) (Q9GZX7 whole entry, looked up): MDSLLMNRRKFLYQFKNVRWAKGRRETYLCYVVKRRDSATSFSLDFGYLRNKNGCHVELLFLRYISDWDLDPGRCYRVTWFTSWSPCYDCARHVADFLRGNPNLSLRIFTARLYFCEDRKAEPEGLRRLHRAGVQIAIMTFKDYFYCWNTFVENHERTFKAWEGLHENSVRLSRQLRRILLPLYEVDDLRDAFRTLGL
# Method in brief: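 FRET deamination assay: 1 uM AID (4/3x stock) with UDG, compound up to 114 uM, then 250 nM DJC20/DJC23 substrate (4x stock) for 4 hr at room temperature. NaOH added, 30 min; fluorescence read 540/590 nm.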
smiles,measurement,setting,value
COc1cc2c(cc1OC)CN(CCc1ccc(NC(=O)c3cccc4c(=O)c5cccc(OC)c5[nH]c34)cc1)CC2,Potency,[1],inactive
same,Potency,[2],44.1 µM (active)
same,Potency,[3],39.8 µM (active)
same,Potency,[4],inactive
same,Potency,[5],55.5 µM (active)
same,Potency,[6],inactive
same,Potency,[7],inactive
Cc1ccc2c(c1)C(=O)[C@@]1(O)CCN(c3ccccc3)C1=N2,Potency,[1],inactive
COc1cc(Nc2ncc3c(n2)-c2ccc(Cl)cc2C(c2c(F)cccc2OC)=NC3)ccc1C(=O)O,Potency,[1],inactive
same,Potency,[3],20 µM (active)
same,Potency,[4],inactive
O=C(C=Cc1ccc(/C=C/C(=O)Nc2ccc(C3=NCCN3)cc2)cc1)Nc1ccc(C2=NCCN2)cc1,Potency,[1],inactive
CCN(CC)CCCC(C)Nc1ccnc2cc(Cl)ccc12 (stereo not drawn),Potency,[1],inactive
same,"activity change, negative = inhibition",[3],52.4% [at 19.1 µM]
same,outcome,[4],inactive [at 10.7 µM]
same,Potency,[5],inactive
same,outcome,[8],inactive
same,outcome,[9],inactive
same,outcome,[10],inactive
same,Potency,[6],inactive
same,Potency,[11],inactive
same,outcome,[12],inactive
same,"activity change, negative = inhibition",[7],34% [at 8.44 µM]
same,Potency,[13],inactive
same,outcome,[14],inactive
same,Potency,[15],inactive
CCOC(=O)C1=C[C@@]2(CC)CCCN3CCc4c(n1c1ccccc41)[C@H]32,Potency,[1],inactive
COCCNCCCn1c(C(=O)CF)c(-c2ccc(C)cc2)c2c(N)ncnc21,Potency,[1],inactive
CC(=O)NC(C)c1ccc(Oc2ccc(OC(C)C)cc2)cc1 (stereo not drawn),Potency,[1],inactive
CCOc1ccc(Cc2cc([C@@H]3O[C@H](CO)[C@@H](O)[C@H](O)[C@@H]3O)ccc2Cl)cc1,Potency,[1],inactive
COc1ccc([C@@H]2CC(=O)c3c(O)cc(O[C@@H]4O[C@H](CO[C@@H]5O[C@@H](C)[C@H](O)[C@@H](O)[C@@H]5O)[C@@H](O)[C@H](O)[C@@H]4O)cc3O2)cc1O,Potency,[1],inactive
O=C(NOC[C@H](O)CO)c1ccc(F)c(F)c1Nc1ccc(I)cc1F,Potency,[1],inactive
same,Potency,[3],22.4 µM (active)
